Test results taken from the supplement of paper PMC10646978.
± gives the standard deviation.

Key:
Conditions in all cases: modulator concentration 10 µM
[1] = tested on: RAW-Dual (murine macrophage reporter line); assay: NF-kB reporter (SEAP) activity fold change vs agonist alone; higher = enhanced NF-kB activity
How it was run: (§1)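 RAW-Dual murine macrophage reporter cells were seeded at 50 000 per well in 384-well plates and pre-incubated 1 hour at 37 °C with compound pin-transferred to 10 μM final. After 1 hour, a PRR agonist was added and cells incubated overnight. Supernatant NF-κB (SEAP, QUANTI-Blue, 620 nm absorbance) and IRF (Lucia luciferase, QUANTI-Luc, luminescence) signals were divided by the mean agonist-only control on the same plate to give fold change. Two replicate plates were averaged, with errors by propagation.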

[2] = tested on: RAW-Dual (murine macrophage reporter line); assay: IRF reporter (Lucia luciferase) activity fold change vs agonist alone; higher = enhanced IRF activity
How it was run: as §1

[3] = tested on: RAW-Dual (murine macrophage reporter line); assay: viability score (confluency relative to resting cells, overnight) (fraction); higher = more viable, active = viable (0.7 or more)
How it was run: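 Confluency was the readout: RAW-Dual macrophages were imaged with IncuCyte after an overnight exposure to compound at 10 μM final. IncuCyte software produced two masks over all imaged wells. The viability score expresses confluency against resting cells, and both masks had to exceed 70% of resting cells for a compound to meet the cutoff.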

[4] = agonist: CpG ODN 1826 0.5 ug/mL

Row | Structure (SMILES) | NF-kB reporter [1, 4] | NF-kB reporter ([1]; agonist: LPS 0.1 ug/mL) | NF-kB reporter ([1]; agonist: MPLA […]) | IRF reporter ([2]; agonist: 3'3'-cGAMP 10 ug/mL) | IRF reporter ([2]; agonist: LPS 0.1 ug/mL) | IRF reporter ([2]; agonist: MPLA […]) | viability score [3]
1 | Cc1c(C#N)sc2nc(-c3ccccc3)nc(N=CN(C)C)c12 | 1.01 ± 0.086 | 1.05 ± 0.095 | 0.952 ± 0.027 | 0.94 ± 0.056 | 0.971 ± 0.078 | 1.03 ± 0.18 | 1 (active)
2 | COC(=O)CSc1nc(O)c2c(C)c(C)sc2n1 | 0.808 ± 0.077 | 0.829 ± 0.04 | 1.03 ± 0.1 | 0.984 ± 0.046 | 1.49 ± 0.093 | 1.55 ± 0.19 | 1.01 (active)
3 | COc1cc(C2C(C(=O)c3ccccc3)=C(O)C(=O)N2c2cccnc2)ccc1O (stereo not drawn) | 0.915 ± 0.14 | 0.595 ± 0.13 | 0.582 ± 0.1 | 0.758 ± 0.068 | 0.849 ± 0.074 | 0.785 ± 0.13 | 0.97 (active)
4 | O=C(O)CCC(=O)Nc1ccc(Br)cc1C(=O)c1ccc(Cl)cc1 | 0.993 ± 0.08 | 1.05 ± 0.058 | 0.951 ± 0.066 | 0.986 ± 0.031 | 1.31 ± 0.19 | 1.08 ± 0.18 | 1.01 (active)
5 | Oc1ccccc1C=NNc1nc(-c2ccccc2)cc(-c2ccccc2)n1 | 0.769 ± 0.066 | 1.02 ± 0.088 | 1.03 ± 0.12 | 1.19 ± 0.12 | 1.16 ± 0.16 | 1.26 ± 0.2 | 0.987 (active)
6 | CCCc1nc2c(C)cc(-c3nc4ccccc4n3C)cc2n1Cc1ccc(-c2ccccc2C(=O)O)cc1 | 1.29 ± 0.18 | 1.16 ± 0.29 | 0.99 ± 0.073 | 0.997 ± 0.032 | 1.49 ± 0.28 | 1.06 ± 0.11 | 0.993 (active)
7 | CCN1C(=O)C(=Cc2nc3ccccc3c(=O)n2-c2ccc(C)cc2)c2ccccc21 | 1.06 ± 0.085 | 1.08 ± 0.071 | 0.994 ± 0.077 | 0.89 ± 0.035 | 1.55 ± 0.28 | 1.11 ± 0.078 | 1.01 (active)
8 | Cc1ccc(OCC(=O)NN=Cc2cc(Br)cc(Br)c2O)c([N+](=O)[O-])c1 | 0.928 ± 0.071 | 0.908 ± 0.11 | 1.08 ± 0.17 | 1.01 ± 0.073 | 1.33 ± 0.26 | 1.47 ± 0.33 | 1.02 (active)
9 | CC12CCC(=O)C=C1C=CC1C2CCC2(C)C1CCC21CCC(=O)O1 (stereo not drawn) | 0.781 ± 0.19 | 0.958 ± 0.084 | 0.93 ± 0.059 | 0.963 ± 0.034 | 1.1 ± 0.21 | 1.06 ± 0.12 | 1.01 (active)
10 | O=C1NC(=O)c2c1cc1ccccc1c2-c1ccccc1 | 0.996 ± 0.18 | 0.979 ± 0.077 | 0.952 ± 0.15 | 0.887 ± 0.031 | 1.2 ± 0.2 | 1.35 ± 0.3 | 0.998 (active)
11 | COc1ccccc1N1CCN(c2ncnc3c2cnn3-c2cc(C)cc(C)c2)CC1 | 1.2 ± 0.067 | 1.16 ± 0.1 | 1.19 ± 0.042 | 1.01 ± 0.049 | 1.05 ± 0.098 | 1.08 ± 0.16 | 0.997 (active)
12 | O=C(NC1CC(=O)N(c2ccc(F)cc2)C1)c1ccc(Cl)cc1 (stereo not drawn) | 1.06 ± 0.054 | 1.11 ± 0.088 | 0.877 ± 0.039 | 0.944 ± 0.064 | 1.24 ± 0.11 | 1.2 ± 0.3 | 0.991 (active)
13 | O=C(Nc1c(Cl)cncc1Cl)c1ccc(OC(F)F)c(OCC2CC2)c1 | 2.48 ± 0.36 | 1.99 ± 0.17 | 1.44 ± 0.1 | 0.804 ± 0.025 | 0.908 ± 0.094 | 1.24 ± 0.22 | 0.968 (active)
14 | CC(C)(C)c1ccc(-c2nc(-c3cccc([N+](=O)[O-])c3)no2)cc1 | 1.06 ± 0.1 | 0.972 ± 0.091 | 0.964 ± 0.025 | 1.02 ± 0.071 | 1.01 ± 0.098 | 1.05 ± 0.17 | 0.995 (active)
